# Measurements as given in publication PMC7862700, “An all-to-all approach to the identification of sequence-specific readers for epigenetic DNA modifications on cytosine”.
# Columns and labels:
# Assay in all cases: DAPPL (digital affinity profiling via proximity ligation, sequencing); 10 mM Tris-HCl pH 7.5, 50 mM NaCl, 1 mM DTT, 4% glycerol, room temperature, 30 min; GST-TFs on glutathione beads, 16-mer random dsDNA library, 0.1% formaldehyde crosslink after washing; high values mean tight binding
# FEV = molecular target: T1, FEV (Homo sapiens, UniProt Q99581 1-238); details: protein: recombinant; tags: N-terminal GST; dsDNA, one strand shown
# T1 sequence: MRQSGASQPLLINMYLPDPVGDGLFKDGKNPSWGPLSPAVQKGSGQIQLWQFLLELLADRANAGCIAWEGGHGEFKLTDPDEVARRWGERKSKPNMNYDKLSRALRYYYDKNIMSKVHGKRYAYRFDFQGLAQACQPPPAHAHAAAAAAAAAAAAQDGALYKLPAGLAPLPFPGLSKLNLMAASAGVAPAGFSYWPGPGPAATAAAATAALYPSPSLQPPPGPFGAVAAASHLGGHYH
# Summary of the method: (§1)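 Each value of binding signal is a hexamer's read frequency for a factor divided by the same hexamer's frequency in the tag-only sample. Barcoded, bead-captured GST fusions of human transcription factors made in yeast were pooled with that sample and incubated with 200 nmole of a random double-stranded 16-mer DNA library in Tris/NaCl/DTT/glycerol buffer at room temperature for 30 min. Washing, 0.1% formaldehyde crosslinking, proximity ligation, PCR and Illumina NextSeq500 sequencing followed.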
# ETV5 = ETV5 (Homo sapiens, UniProt P41161 1-510); details: protein: recombinant; tags: N-terminal GST; dsDNA, one strand shown
# Chain of ETV5 (P41161 whole entry): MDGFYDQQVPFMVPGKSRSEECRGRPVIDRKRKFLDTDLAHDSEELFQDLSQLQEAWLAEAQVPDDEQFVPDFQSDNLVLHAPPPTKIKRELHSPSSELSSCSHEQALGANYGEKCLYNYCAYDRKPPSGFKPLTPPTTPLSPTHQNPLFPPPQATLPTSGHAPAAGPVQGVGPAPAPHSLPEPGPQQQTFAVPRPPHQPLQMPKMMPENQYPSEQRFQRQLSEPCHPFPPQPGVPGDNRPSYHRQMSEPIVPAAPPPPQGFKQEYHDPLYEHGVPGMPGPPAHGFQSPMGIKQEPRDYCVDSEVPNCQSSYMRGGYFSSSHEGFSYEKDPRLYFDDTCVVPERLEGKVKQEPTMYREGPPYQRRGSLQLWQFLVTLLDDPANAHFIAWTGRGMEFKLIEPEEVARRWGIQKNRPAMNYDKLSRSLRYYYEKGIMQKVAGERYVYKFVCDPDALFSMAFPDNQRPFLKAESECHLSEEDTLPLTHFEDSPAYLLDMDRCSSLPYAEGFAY
# Summary of the method: as §1
# HSF1 = HSF1 (Homo sapiens, UniProt Q00613 1-529); details: protein: recombinant; tags: N-terminal GST; chain copies: 3; dsDNA, one strand shown
# Chain of HSF1 (Q00613 whole entry): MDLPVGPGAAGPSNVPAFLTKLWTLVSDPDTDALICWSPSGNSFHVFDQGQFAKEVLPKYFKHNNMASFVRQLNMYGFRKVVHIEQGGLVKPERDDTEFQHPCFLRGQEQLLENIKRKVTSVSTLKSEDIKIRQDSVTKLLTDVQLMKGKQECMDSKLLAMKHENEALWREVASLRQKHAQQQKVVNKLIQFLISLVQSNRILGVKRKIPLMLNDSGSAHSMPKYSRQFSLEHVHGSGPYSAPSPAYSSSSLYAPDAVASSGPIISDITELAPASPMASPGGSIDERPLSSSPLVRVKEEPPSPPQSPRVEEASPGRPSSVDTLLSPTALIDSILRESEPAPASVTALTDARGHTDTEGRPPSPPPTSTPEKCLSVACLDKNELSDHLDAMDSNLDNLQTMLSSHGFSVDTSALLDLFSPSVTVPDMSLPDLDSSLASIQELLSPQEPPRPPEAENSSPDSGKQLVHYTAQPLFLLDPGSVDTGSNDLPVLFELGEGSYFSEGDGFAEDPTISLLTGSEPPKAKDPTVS
# Summary of the method: as §1
# SPIC = molecular target: T2, SPIC (Homo sapiens, UniProt Q8N5J4 1-248); details: protein: recombinant; tags: N-terminal GST; dsDNA, one strand shown
# T2 sequence: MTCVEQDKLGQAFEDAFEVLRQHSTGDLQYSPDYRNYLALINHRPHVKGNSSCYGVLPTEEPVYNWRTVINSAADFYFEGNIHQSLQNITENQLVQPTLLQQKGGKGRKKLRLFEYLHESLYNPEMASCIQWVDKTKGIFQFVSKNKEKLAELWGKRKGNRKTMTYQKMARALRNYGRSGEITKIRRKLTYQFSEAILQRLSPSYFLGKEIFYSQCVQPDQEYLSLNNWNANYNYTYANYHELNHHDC
# Summary of the method: as §1
# ELF4 = ELF4 (Homo sapiens, UniProt Q99607 1-663); details: protein: recombinant; tags: N-terminal GST; dsDNA, one strand shown
# Chain of ELF4 (Q99607 whole entry): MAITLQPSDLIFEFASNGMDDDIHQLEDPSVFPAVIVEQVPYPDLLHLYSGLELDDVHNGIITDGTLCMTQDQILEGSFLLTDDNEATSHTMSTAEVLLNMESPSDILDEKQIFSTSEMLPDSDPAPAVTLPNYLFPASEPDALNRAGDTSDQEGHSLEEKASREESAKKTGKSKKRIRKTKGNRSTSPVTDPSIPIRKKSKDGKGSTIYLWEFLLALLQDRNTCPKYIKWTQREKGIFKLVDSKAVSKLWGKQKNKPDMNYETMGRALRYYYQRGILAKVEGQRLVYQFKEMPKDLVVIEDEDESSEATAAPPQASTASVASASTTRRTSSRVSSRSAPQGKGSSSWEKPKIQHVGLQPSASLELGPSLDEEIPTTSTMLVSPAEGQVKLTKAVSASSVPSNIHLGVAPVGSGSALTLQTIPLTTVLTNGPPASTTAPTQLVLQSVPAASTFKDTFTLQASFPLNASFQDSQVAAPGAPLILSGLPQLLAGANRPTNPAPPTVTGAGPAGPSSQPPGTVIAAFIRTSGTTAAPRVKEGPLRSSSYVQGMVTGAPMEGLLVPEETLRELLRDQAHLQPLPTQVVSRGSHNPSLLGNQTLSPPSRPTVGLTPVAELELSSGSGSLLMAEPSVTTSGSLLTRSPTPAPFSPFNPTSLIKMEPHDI
# Summary of the method: as §1
# ELK4 = molecular target: T3, ELK4 (Homo sapiens, UniProt P28324-2 1-405); details: protein: recombinant; tags: N-terminal GST; dsDNA, one strand shown
# T3 sequence: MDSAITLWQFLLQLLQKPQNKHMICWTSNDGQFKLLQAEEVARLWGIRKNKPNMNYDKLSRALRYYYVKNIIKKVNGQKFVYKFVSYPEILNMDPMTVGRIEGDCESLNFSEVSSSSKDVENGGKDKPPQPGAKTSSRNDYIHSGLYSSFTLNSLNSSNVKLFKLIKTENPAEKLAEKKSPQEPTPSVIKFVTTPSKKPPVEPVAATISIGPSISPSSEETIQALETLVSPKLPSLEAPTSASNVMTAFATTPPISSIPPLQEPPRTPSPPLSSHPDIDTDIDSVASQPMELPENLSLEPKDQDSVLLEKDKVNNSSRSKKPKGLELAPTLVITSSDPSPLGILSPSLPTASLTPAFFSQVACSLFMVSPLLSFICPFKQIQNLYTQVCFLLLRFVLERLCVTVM
# Summary of the method: as §1
# ETV2 = molecular target: T4, ETV2 (Homo sapiens, UniProt O00321 1-342); details: protein: recombinant; tags: N-terminal GST; dsDNA, one strand shown
# T4 sequence: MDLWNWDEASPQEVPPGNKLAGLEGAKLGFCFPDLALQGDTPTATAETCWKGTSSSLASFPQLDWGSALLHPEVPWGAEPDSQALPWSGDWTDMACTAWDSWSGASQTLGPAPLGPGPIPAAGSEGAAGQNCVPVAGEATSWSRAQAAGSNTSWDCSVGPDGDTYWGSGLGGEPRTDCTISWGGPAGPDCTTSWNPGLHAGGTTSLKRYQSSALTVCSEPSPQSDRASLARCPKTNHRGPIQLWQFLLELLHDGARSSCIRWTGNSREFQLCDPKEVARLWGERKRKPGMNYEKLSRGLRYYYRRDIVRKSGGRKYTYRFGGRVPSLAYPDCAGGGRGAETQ
# Summary of the method: as §1
# ELF3 = molecular target: T5, ELF3 (Homo sapiens, UniProt P78545 1-371); details: protein: recombinant; tags: N-terminal GST; dsDNA, one strand shown
# T5 sequence: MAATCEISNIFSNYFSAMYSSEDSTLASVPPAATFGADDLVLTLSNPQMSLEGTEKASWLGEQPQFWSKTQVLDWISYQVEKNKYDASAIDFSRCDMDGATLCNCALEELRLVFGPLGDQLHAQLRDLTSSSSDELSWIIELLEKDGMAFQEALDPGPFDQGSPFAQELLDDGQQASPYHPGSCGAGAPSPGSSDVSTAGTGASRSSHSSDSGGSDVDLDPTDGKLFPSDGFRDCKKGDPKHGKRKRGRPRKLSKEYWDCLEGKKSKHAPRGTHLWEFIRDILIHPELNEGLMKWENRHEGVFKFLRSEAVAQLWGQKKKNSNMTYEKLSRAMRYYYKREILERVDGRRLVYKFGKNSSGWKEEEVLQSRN
# Summary of the method: as §1
# CRX = CRX (Homo sapiens, UniProt O43186 1-299); details: protein: recombinant; tags: N-terminal GST; dsDNA, one strand shown
# Chain of CRX (O43186 whole entry): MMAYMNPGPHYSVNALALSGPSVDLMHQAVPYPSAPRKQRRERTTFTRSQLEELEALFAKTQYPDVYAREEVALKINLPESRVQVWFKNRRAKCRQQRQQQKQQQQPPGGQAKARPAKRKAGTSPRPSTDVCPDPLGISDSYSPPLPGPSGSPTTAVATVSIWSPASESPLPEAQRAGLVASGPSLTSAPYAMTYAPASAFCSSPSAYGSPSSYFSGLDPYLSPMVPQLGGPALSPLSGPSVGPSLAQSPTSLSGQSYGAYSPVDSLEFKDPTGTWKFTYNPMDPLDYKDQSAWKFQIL
# Summary of the method: as §1
# ETV1 = ETV1 (Homo sapiens, UniProt P50549 1-477); details: protein: recombinant; tags: N-terminal GST; dsDNA, one strand shown
# Chain of ETV1 (P50549 whole entry): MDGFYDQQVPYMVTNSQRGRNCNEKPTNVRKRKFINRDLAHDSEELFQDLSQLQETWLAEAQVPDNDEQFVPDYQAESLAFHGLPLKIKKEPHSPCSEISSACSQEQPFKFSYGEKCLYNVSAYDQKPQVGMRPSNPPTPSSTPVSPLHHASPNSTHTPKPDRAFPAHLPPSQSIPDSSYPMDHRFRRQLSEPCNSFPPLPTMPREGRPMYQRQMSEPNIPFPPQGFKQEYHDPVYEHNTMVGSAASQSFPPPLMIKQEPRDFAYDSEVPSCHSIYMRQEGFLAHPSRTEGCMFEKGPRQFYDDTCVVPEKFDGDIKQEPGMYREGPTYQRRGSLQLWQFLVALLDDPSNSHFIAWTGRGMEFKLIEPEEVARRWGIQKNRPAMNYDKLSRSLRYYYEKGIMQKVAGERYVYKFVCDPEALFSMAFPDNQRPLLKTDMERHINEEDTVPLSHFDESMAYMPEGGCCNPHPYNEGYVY
# Summary of the method: as §1
# ERF = molecular target: T6, ERF (Homo sapiens, UniProt P50548 1-548); details: protein: recombinant; tags: N-terminal GST; dsDNA, one strand shown
# T6 sequence: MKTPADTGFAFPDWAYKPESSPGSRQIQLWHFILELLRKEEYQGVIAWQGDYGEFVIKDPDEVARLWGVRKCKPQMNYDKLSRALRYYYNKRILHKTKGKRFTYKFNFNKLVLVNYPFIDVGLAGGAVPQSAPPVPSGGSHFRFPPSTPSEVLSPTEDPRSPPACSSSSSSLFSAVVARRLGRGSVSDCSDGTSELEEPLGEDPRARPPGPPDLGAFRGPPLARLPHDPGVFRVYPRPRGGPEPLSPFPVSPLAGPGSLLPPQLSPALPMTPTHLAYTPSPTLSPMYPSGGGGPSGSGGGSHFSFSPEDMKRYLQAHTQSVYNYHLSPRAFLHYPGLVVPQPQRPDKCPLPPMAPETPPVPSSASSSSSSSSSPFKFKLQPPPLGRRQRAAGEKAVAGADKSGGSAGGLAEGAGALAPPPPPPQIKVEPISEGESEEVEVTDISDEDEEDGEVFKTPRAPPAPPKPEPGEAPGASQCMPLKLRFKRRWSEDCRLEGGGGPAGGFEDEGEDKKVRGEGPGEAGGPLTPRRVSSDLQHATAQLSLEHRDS
# Summary of the method: as §1
# ETV3L = molecular target: T7, ETV3L (Homo sapiens, UniProt Q6ZN32 1-361); details: protein: recombinant; tags: N-terminal GST; dsDNA, one strand shown
# T7 sequence: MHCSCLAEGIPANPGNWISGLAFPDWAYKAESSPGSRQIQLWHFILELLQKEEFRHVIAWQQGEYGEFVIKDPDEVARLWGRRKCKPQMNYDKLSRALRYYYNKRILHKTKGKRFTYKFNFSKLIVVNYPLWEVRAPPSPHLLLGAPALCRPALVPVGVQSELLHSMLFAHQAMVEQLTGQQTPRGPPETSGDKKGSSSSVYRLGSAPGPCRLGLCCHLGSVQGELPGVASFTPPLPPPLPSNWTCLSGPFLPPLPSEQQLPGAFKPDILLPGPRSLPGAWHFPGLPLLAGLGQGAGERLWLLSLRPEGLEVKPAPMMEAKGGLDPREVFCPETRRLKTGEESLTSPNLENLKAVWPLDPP
# Summary of the method: as §1
# ETS2 = molecular target: T8, ETS2 (Homo sapiens, UniProt P15036 1-469); details: protein: recombinant; tags: N-terminal GST; dsDNA, one strand shown
# T8 sequence: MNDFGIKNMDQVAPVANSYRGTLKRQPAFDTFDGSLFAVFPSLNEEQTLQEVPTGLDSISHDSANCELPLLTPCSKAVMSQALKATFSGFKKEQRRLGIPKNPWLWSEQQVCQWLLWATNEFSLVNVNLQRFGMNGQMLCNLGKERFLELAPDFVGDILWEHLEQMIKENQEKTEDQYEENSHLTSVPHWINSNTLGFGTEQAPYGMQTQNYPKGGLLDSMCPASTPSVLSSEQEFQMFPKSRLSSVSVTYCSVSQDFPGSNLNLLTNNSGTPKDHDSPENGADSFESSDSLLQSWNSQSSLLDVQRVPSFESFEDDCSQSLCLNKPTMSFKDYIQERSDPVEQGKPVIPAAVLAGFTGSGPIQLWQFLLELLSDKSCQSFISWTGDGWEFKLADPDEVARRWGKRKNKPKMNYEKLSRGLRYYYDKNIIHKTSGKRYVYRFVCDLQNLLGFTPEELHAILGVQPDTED
# Summary of the method: as §1
# SPDEF = molecular target: T9, SPDEF (Homo sapiens, UniProt O95238 1-335); details: protein: recombinant; tags: N-terminal GST; dsDNA, one strand shown
# T9 sequence: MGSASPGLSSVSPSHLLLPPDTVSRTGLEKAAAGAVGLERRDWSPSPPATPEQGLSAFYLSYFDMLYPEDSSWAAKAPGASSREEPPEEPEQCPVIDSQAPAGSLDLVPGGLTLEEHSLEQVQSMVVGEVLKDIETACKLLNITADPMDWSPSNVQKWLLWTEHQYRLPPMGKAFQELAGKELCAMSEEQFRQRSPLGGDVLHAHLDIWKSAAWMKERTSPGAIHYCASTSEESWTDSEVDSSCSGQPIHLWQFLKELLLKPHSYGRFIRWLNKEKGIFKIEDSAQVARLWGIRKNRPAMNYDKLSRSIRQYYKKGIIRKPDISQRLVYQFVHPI
# Summary of the method: as §1
# ETV7 = molecular target: T10, ETV7 (Homo sapiens, UniProt Q9Y603 1-341); details: protein: recombinant; tags: N-terminal GST; dsDNA, one strand shown
# T10 sequence: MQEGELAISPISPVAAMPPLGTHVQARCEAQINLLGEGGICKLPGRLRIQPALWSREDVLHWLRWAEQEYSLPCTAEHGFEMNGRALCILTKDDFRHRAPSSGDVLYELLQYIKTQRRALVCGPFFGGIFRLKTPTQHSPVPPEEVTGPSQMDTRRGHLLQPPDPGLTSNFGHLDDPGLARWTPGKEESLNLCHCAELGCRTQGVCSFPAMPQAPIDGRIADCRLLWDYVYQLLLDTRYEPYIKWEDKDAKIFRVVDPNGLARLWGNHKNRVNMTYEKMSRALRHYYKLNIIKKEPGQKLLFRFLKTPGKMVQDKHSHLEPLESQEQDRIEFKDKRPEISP
# Summary of the method: as §1
# ELF5 = molecular target: T11, ELF5 (Homo sapiens, UniProt Q9UKW6-2 1-255); details: protein: recombinant; tags: N-terminal GST; dsDNA, one strand shown
# T11 sequence: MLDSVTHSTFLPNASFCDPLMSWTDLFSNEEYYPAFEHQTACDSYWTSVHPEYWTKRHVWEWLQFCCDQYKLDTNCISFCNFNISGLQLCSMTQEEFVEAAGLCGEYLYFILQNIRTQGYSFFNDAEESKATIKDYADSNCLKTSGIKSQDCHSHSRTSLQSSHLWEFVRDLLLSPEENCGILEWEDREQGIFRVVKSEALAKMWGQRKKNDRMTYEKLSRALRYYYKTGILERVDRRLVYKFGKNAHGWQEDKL
# Summary of the method: as §1
# ETV3 = molecular target: T12, ETV3 (Homo sapiens, UniProt P41162-2 1-143); details: protein: recombinant; tags: N-terminal GST; dsDNA, one strand shown
# T12 sequence: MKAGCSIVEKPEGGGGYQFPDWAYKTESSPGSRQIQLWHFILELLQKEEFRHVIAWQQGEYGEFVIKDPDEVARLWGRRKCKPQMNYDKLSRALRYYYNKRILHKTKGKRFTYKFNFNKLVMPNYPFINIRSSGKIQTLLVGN
# Summary of the method: as §1
# ETV6 = ETV6 (Homo sapiens, UniProt P41212 1-452); details: protein: recombinant; tags: N-terminal GST; dsDNA, one strand shown
# Chain of ETV6 (P41212 whole entry): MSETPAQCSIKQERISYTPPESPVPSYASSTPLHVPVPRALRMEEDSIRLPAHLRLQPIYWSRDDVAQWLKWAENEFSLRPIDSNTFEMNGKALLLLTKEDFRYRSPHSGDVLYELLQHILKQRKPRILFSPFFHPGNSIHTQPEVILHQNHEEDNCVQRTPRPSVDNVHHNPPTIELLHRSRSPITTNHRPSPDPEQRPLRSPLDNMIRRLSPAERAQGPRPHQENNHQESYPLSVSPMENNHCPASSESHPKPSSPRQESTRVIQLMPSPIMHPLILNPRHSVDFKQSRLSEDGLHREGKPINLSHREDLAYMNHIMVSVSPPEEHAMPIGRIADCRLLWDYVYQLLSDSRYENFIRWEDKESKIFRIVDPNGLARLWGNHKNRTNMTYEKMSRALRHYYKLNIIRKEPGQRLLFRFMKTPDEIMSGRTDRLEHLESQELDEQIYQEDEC
# Summary of the method: as §1
sequence,measurement,setting,value
ATCCCC,binding signal,FEV,"1.44 fold enrichment (6-mer frequency, TF over GST control)"
same,binding signal,ETV5,"1.37 fold enrichment (6-mer frequency, TF over GST control)"
same,binding signal,HSF1,"1.78 fold enrichment (6-mer frequency, TF over GST control)"
same,binding signal,SPIC,"1.37 fold enrichment (6-mer frequency, TF over GST control)"
same,binding signal,ELF4,"1.37 fold enrichment (6-mer frequency, TF over GST control)"
same,binding signal,ELK4,"1.44 fold enrichment (6-mer frequency, TF over GST control)"
same,binding signal,ETV2,"1.39 fold enrichment (6-mer frequency, TF over GST control)"
same,binding signal,ELF3,"1.53 fold enrichment (6-mer frequency, TF over GST control)"
same,binding signal,CRX,"2.37 fold enrichment (6-mer frequency, TF over GST control)"
same,binding signal,ETV1,"1.43 fold enrichment (6-mer frequency, TF over GST control)"
same,binding signal,ERF,"1.43 fold enrichment (6-mer frequency, TF over GST control)"
same,binding signal,ETV3L,"1.41 fold enrichment (6-mer frequency, TF over GST control)"
same,binding signal,ETS2,"1.29 fold enrichment (6-mer frequency, TF over GST control)"
same,binding signal,SPDEF,"1.41 fold enrichment (6-mer frequency, TF over GST control)"
same,binding signal,ETV7,"1.3 fold enrichment (6-mer frequency, TF over GST control)"
same,binding signal,ELF5,"1.46 fold enrichment (6-mer frequency, TF over GST control)"
same,binding signal,ETV3,"1.35 fold enrichment (6-mer frequency, TF over GST control)"
same,binding signal,ETV6,"1.29 fold enrichment (6-mer frequency, TF over GST control)"
